Results with a measured potency or affinity are listed apart. Results filed as inconclusive are left out. The source made the active and inactive calls.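 How the source made its calls: active means in every test run, a fitted half-maximal concentration for signal decrease at or below twice the highest tested concentration; inconclusive means runs disagree, flat 30 to 70% decrease, or poor fit; inactive means the rest.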
Test: miR-122 activators in hepatoma reporter cells, dose response, cell-based, Huh7 psiCHECK-miR122, Renilla luciferase, cherry-picked (AID 651956);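 further: Renilla luciferase from a miR-122 sensor reporter so lower signal means miR-122 activation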
Conditions: 48 h; series mostly up to 35 µM

outcome, inactive:
COc1cccc(COc2cc3ccccc3nc2C)c1
COCC(=O)Nc1ccc2c(c1)C(=O)N(C)[C@@H]1CC[C@@H](CC(=O)OC)O[C@@H]1CO2
CCNC(=O)Nc1ccc2c(c1)C(=O)N(C)[C@H]1CC[C@H](CC(=O)Nc3cccc(F)c3)O[C@@H]1CO2
CN1C(=O)c2cc(NC(=O)c3ccccc3F)ccc2OC[C@H]2O[C@@H](CC(=O)NCc3ccc4c(c3)OCO4)CC[C@@H]21
COc1cc(NC(=O)c2c(F)c(F)c(F)c(F)c2F)c(OC)cc1Cl
COc1ccc(NC(=O)Cn2nnc(C(=O)NCc3ccccc3OC)c2N)cc1Cl
COC(=O)C[C@@H]1CC[C@H]2[C@@H](COc3ccc(NC(=O)c4ccc(F)c(F)c4)cc3C(=O)N2C)O1
COCC(=O)NC[C@H]1[C@@H](c2ccc(C3=CCCC3)cc2)[C@@H](CO)N1C(=O)C1CC1
CC(C)NC(=O)N1C[C@@H]2[C@H](c3ccccc31)[C@H](CO)N2Cc1ccccc1
CC(=O)Nc1ccc2c(c1)C(=O)N(C)[C@@H]1CC[C@H](CC(=O)NC3CCCCC3)O[C@H]1CO2
CN1CCN(c2ccc(Cl)cc2NC(=O)c2ccc(S(=O)(=O)N3CCCCCC3)cc2)CC1
CCCNC(=O)C[C@H]1CC[C@@H]2[C@H](COc3ccc(NC(=O)c4cc(F)cc(F)c4)cc3C(=O)N2C)O1
CN(C)CCCNC(=O)C[C@@H]1CC[C@H]2[C@H](COc3ccc(NC(=O)c4cccc(F)c4)cc3C(=O)N2C)O1
Cc1nc(C)c(C(=O)Nc2ccc(Oc3ccccc3)cc2)o1

— PubChem BioAssay AID651956 (Broad Institute, 2012)
